# Laboratory results published in the supplement of paper PMC10037445.
# Values joined by “and” are separate entries in the source; they are usually repeats but may differ in a detail not shown here. Identical values can stand only once. In all, about 2,900 compounds were measured (“NF-kB SEAP reporter activity, fold change vs agonist alone”: median about 0.99, highest 2% from about 2.6 on). Shown is part of a subset that was picked to be rich in the highest values.
# Columns and labels:
# [1] = test system: RAW-Dual; experiment: NF-kB SEAP reporter activity, fold change vs agonist alone; higher = enhanced NF-kB activity
# Summary of the method: (§1)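 After 50 nL of library stock was delivered by pin tool to RAW-Dual macrophages (50,000 cells/well, DMEM, 384-well plates), a PRR agonist was added 1 h later and the plates were kept at 37 °C, 5% CO2. Twenty hours later, IRF was read from supernatant by QuantiLuc luminescence and NF-κB by QuantiBlue absorbance at 620 nm. Reporter activity is stated as fold change over agonist-alone wells. Wells with IncuCyte confluency under 70% of agonist controls in both mask sets were counted as cytotoxic.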
# [2] = test system: RAW-Dual; experiment: NF-kB SEAP reporter activity, fold change vs agonist alone; cytotoxicity flag (confluency mask): not cytotoxic; higher = enhanced NF-kB activity
# Summary of the method: as §1
# [3] = test system: RAW-Dual; experiment: NF-kB SEAP reporter activity, fold change vs agonist alone; cytotoxicity flag (confluency mask): cytotoxic (confluency <70% of control); higher = enhanced NF-kB activity
# Summary of the method: as §1
# [4] = library stock concentration (final ~1000-fold dilution): 10 mM, cytotoxicity flag (confluency mask): not cytotoxic, agonist: Imiquimod (TLR7) […]
# [5] = library stock concentration (final ~1000-fold dilution): 10 mM, cytotoxicity flag (confluency mask): not cytotoxic, agonist: MPLA (TLR4) […]
# [6] = agonist: ODN 1826 (TLR9) 0.5 ug/mL
# [7] = agonist: Pam2CSK4 (TLR2/6) 0.1 ug/mL
# [8] = agonist: Pam3CSK4 (TLR2/1) 0.1 ug/mL
smiles,measurement,setting,value
Nc1nc(F)nc2c1ncn2C1OC(COP(=O)(O)O)C(O)C1O (centres undefined),NF-kB SEAP reporter activity,[1]; [4],0.903
same,NF-kB SEAP reporter activity,[1]; [5],1.03
Nc1nc(F)nc2c1ncn2C1OC(COP(=O)(O)O)C(O)C1O (centres undefined) (library stock concentration (final ~1000-fold dilution): 10 mM),NF-kB SEAP reporter activity,[2]; agonist: LPS (TLR4) 0.1 ug/mL,1.14
same,NF-kB SEAP reporter activity,[2]; [6],1.01
same,NF-kB SEAP reporter activity,[2]; [7],1
same,NF-kB SEAP reporter activity,[2]; [8],1.15
O=C(c1ccccc1)c1ccc2nc(NC(=O)c3csc(C4CCN(c5ncnc6ccsc56)CC4)n3)[nH]c2c1 (library stock concentration (final ~1000-fold dilution): 10 mM),NF-kB SEAP reporter activity,[2]; agonist: LPS (TLR4) 0.1 ug/mL,2.75 and 2.17
same,NF-kB SEAP reporter activity,[2]; [6],1.57 and 1.25
same,NF-kB SEAP reporter activity,[2]; [7],0.384 and 0.435
same,NF-kB SEAP reporter activity,[2]; [8],0.694 and 0.75
CNC(C)C(=O)NC(C(=O)N1CCCC1C(=O)NC1c2ccccc2CC1OCC#CC#CCOC1Cc2ccccc2C1NC(=O)C1CCCN1C(=O)C(NC(=O)C(C)NC)C1CCCCC1)C1CCCCC1 (centres undefined) (library stock concentration (final ~1000-fold dilution): 10 mM water),NF-kB SEAP reporter activity,[3]; agonist: LPS (TLR4) 0.1 ug/mL,0.764
same,NF-kB SEAP reporter activity,[3]; [6],1.11
same,NF-kB SEAP reporter activity,[3]; [7],0.798
same,NF-kB SEAP reporter activity,[3]; [8],0.718
CNC(C)C(=O)NC(C(=O)N1CCCC1C(=O)NC1c2ccccc2CC1OCC#CC#CCOC1Cc2ccccc2C1NC(=O)C1CCCN1C(=O)C(NC(=O)C(C)NC)C1CCCCC1)C1CCCCC1 (centres undefined),NF-kB SEAP reporter activity,"[1]; library stock concentration (final ~1000-fold dilution): 10 mM water, cytotoxicity flag (confluency mask): cytotoxic (confluency <70% of control), agonist: Imiquimod (TLR7) […]",0.836
same,NF-kB SEAP reporter activity,"[1]; library stock concentration (final ~1000-fold dilution): 10 mM water, cytotoxicity flag (confluency mask): cytotoxic (confluency <70% of control), agonist: MPLA (TLR4) […]",0.786
CC1(F)C(O)C(CO)OC1n1ccc(=O)[nH]c1=O (centres undefined),NF-kB SEAP reporter activity,[1]; [5],1.02
CC1(F)C(O)C(CO)OC1n1ccc(=O)[nH]c1=O (centres undefined) (library stock concentration (final ~1000-fold dilution): 10 mM),NF-kB SEAP reporter activity,[2]; agonist: LPS (TLR4) 0.1 ug/mL,1.26
same,NF-kB SEAP reporter activity,[2]; [6],0.945
same,NF-kB SEAP reporter activity,[2]; [7],0.82
same,NF-kB SEAP reporter activity,[2]; [8],0.78
CC1COCCN1c1cc(-c2ccnn2C)c2ccnc(-c3ccn[nH]3)c2n1.Cl (centres undefined) (library stock concentration (final ~1000-fold dilution): 10 mM),NF-kB SEAP reporter activity,[2]; agonist: LPS (TLR4) 0.1 ug/mL,1.89
same,NF-kB SEAP reporter activity,[2]; [6],0.957
same,NF-kB SEAP reporter activity,[2]; [7],1.09
same,NF-kB SEAP reporter activity,[2]; [8],1.19
CC1COCCN1c1cc(-c2ccnn2C)c2ccnc(-c3ccn[nH]3)c2n1.Cl (centres undefined),NF-kB SEAP reporter activity,[1]; [4],1.48
same,NF-kB SEAP reporter activity,[1]; [5],2.05
CC(C)NCC(O)COc1cccc2ccccc12.Cl (centres undefined) (library stock concentration (final ~1000-fold dilution): 10 mM),NF-kB SEAP reporter activity,[2]; agonist: LPS (TLR4) 0.1 ug/mL,0.913
same,NF-kB SEAP reporter activity,[2]; [6],0.94
same,NF-kB SEAP reporter activity,[2]; [7],0.822
same,NF-kB SEAP reporter activity,[2]; [8],1.08
CC(C)NCC(O)COc1cccc2ccccc12.Cl (centres undefined),NF-kB SEAP reporter activity,[1]; [4],1.07
same,NF-kB SEAP reporter activity,[1]; [5],1.04
CNCCN(C)Cc1c[nH]nc1-c1ccc(OC2CC(OCCC3CCOCC3)C2)cc1.Cl.Cl (centres undefined),NF-kB SEAP reporter activity,[1]; [4],0.935
same,NF-kB SEAP reporter activity,[1]; [5],1.07
CNCCN(C)Cc1c[nH]nc1-c1ccc(OC2CC(OCCC3CCOCC3)C2)cc1.Cl.Cl (centres undefined) (library stock concentration (final ~1000-fold dilution): 10 mM),NF-kB SEAP reporter activity,[2]; agonist: LPS (TLR4) 0.1 ug/mL,0.836
same,NF-kB SEAP reporter activity,[2]; [6],0.674
same,NF-kB SEAP reporter activity,[2]; [7],0.874
same,NF-kB SEAP reporter activity,[2]; [8],0.586
